MCL1 BIM primary: MCL1-BIM-BH3 interaction inhibition (human); Q07820; GST-MCL1 / FITC-Bim-BH3 fluorescence polarization; inhibition, % at 10.9 µM; actives 0.68% (n = 320,000); AID 2057;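 active = inhibition above the mean inhibition of all tested compounds plus 3 SD, set per campaign, cut at about 40% in these data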;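 note: 0% = DMSO wells and 100% = unlabeled Bim-BH3 peptide control; higher means more loss of mP so more displacement of Bim peptide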
MEX-5 binding: C. elegans MEX-5 TCR-2 RNA binding activity | activity score (negative = inhibition of binding), % at 10 µM | MEX-5/FITC-TCR2 RNA binding, fluorescence polarization; hits give low values | actives 0.38% (n = 300,000) | Q9XUB2 | AID 1832;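 active = inhibition past about -25% in most replicates, and total fluorescence under double the plate's negative control median, limit read from the data; inconclusive = replicates evenly split on the limit, or fluorescence at least double controls; inactive = too little inhibition in most replicates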;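 note: 0% = DMSO and -100% = 5 µM competing unlabeled TCR2 RNA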
Bcl-xL primary: inhibitors of human Bcl-xL. Q07817. GST-Bcl-xL / FITC-Bim BH3 peptide fluorescence polarization. inhibition, % at 10.9 µM. actives 0.7% (n = 320,000). AID 2129;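 active = inhibition above the mean of all tested compounds plus 3 SD, cutoff set per campaign, cut at about 30% in these data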;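 note: 0% = DMSO wells and 100% = unlabeled Bim-BH3 peptide competitor; inhibitors lower millipolarization by displacing the labeled peptide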
EBV gp42 inh: inhibitors of Epstein-Barr virus glycoprotein 42; Q1HVG2; Fluorescence polarization binding assay, mP read-out; inhibition, % (tested at 21.74 µM); actives 0.42% (n = 220,000); AID 1085; in the data active = inhibition above about 50%
Target sequence (Q1HVG2 whole entry, looked up): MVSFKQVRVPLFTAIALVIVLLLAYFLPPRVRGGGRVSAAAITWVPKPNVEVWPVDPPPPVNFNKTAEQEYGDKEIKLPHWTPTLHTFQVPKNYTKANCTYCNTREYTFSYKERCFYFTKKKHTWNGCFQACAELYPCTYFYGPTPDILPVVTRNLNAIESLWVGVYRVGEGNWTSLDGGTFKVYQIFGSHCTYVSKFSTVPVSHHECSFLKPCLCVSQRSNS
E coli Lon inh: inhibitors of E. coli Lon protease; P0A9M0; purified E. coli Lon protease, fluorescence polarization; inhibition, % at 7.94 µM; actives 0.42% (n = 360,000); in the data active = inhibition above about 13%, passing the limit was not always enough;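 note: 0% = enzyme with probe and DMSO and 100% = no enzyme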
GLD-1 TGE inh: GLD-1-TGE RNA interaction inhibition (C. elegans) | Q17339 | purified GLD-1 + fluorescein TGE RNA, fluorescence polarization | inhibition, % at 5.96 µM | actives 0.44% (n = 320,000) | AID 2280;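 active = percent inhibition above a per-plate cutoff, the plate mean of test compounds plus 3 SD, cut at about 30% in these data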;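 note: 0% = DMSO wells with GLD-1 and probe and 100% = wells lacking GLD-1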
Target sequence (Q17339 whole entry, looked up): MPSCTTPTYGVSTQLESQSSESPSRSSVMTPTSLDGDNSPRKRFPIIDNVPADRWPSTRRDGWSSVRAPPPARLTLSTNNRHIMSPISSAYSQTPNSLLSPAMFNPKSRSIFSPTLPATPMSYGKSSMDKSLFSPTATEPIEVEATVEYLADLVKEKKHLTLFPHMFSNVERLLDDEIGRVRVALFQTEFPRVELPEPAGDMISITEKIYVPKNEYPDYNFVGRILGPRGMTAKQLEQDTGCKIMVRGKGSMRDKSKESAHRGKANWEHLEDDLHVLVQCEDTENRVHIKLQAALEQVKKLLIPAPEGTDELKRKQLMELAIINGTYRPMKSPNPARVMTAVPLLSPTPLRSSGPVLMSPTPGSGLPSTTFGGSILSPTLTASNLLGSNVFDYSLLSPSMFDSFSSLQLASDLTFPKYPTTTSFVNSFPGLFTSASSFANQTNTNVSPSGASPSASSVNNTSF
Bcl-xL conf: counter-screen for MCL1 inhibitors: confirmation of human Bcl-xL inhibitors | shares compounds with MCL1 BIM primary | GST-Bcl-xL / FITC-Bim BH3 peptide FP binding | inhibition, % at 10.9 µM | actives 54% (n = 1,700);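 active = inhibition above a cutoff equal to the mean inhibition of all tested compounds plus 3 SD, cut at about 30% in these data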;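 note: 0% = DMSO wells and 100% = unlabeled Bim BH3 control peptide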
MCL1 BIM confirm: MCL1-BIM-BH3 interaction inhibition, confirmation | shares compounds with MCL1 BIM primary | GST-MCL1 / FITC-Bim-BH3 fluorescence polarization | inhibition, % at 10.9 µM | actives 61% (n = 1,700);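 active = inhibition above the average of all tested compounds plus 3 SD, cut at about 40% in these data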;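 note: 0% = DMSO wells and 100% = unlabeled Bim-BH3 control peptide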
GLD1 RNA confirm: GLD-1 TGE RNA interaction inhibition, confirmation; GLD-1/FL-TGE RNA fluorescence polarization, biochemical; actives 10% (n = 550); inhibition, % at 5.96 µM; shares compounds with GLD-1 TGE inh;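 active = average inhibition across triplicates above the hit cutoff set in the primary screen, cut at about 32% in these data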;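 note: 0% = GLD-1 with RNA probe and DMSO and 100% = wells lacking GLD-1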
Numbers without * were called inactive; ? = inconclusive; . = not tested or not shown; + = active, no number. This is a sample that favours compounds with a hit; in the whole collection about 1.5% have one here.

SMILES	MCL1 BIM primary	MEX-5 binding	Bcl-xL primary	EBV gp42 inh	E coli Lon inh	GLD-1 TGE inh	Bcl-xL conf	MCL1 BIM confirm	GLD1 RNA confirm
Cc1ccc(S(=O)(=O)NNC(=O)C(=O)NNc2ccccn2)cc1	4.0	-8.7	4.7	-7.3	-1.5	2.1	.	.	.
CCOC(=O)C1=C(C)NC(C)=C(C(=O)OCC)C1C(=O)OCC(N)=O	110.3*	2.2	77.5*	-6.3	-1.8	56.9*	5.1	8.3	-7.0
Cc1c(NC(=O)C(C)OC(=O)c2cc(-c3cccc4ccccc34)nc3ccccc23)c(=O)n(-c2ccccc2)n1C (stereo not drawn)	86.4*	0.4	75.3*	-43.2	17.2	37.9*	26.1	30.4	3.3
CCCn1c(/N=C/c2c[nH]c3ccccc23)nc2ccccc21	82.7*	1.2	80.1*	5.4	1.6	40.4*	10.1	3.8	1.5
CSc1c(C#N)c(N)nc2sc(C(=O)c3ccccc3)c(N)c12	58.3*	?	50.8*	11.9	11.1	33.2*	70.9*	87.2*	20.9
O=C(CCCc1ccccc1)N=C1SC2CS(=O)(=O)CC2N1c1ccccc1F (stereo not drawn)	0.8	-0.8	4.7	.	-10.2	3.4	.	.	.
CC[C@H](C)[C@@H](N)C(=O)NC[C@H]1O[C@@H](n2cnc3c(=O)[nH]c(N)nc32)[C@H](O)[C@@H]1O	.	.	.	.	1.9	.	.	.	.
CCC(C)c1ccc(NC(=O)c2cccnc2)cc1 (stereo not drawn)	-2.2	-0.5	2.9	-4.2	1.4	2.1	.	.	.
COc1cccc(C2C=C(c3ccc(OC)cc3OC)Nc3nnnn32)c1 (stereo not drawn)	50.9*	-7.3	53.6*	17.6	9.9	38.6*	14.3	22.1	18.0
CSc1nc(COC(=O)NC(C)C)c(COC(=O)NC(C)C)n1Cc1ccccc1	.	.	.	.	2.0	.	.	.	.
CCCCN(C(=O)c1ccc2c(c1)S(=O)(=O)N=C1CCCCCN12)c1c(N)n(CC(C)C)c(=O)[nH]c1=O	.	.	.	.	-9.8	.	.	.	.
COc1ccccc1NNC(=O)c1cccnc1Oc1ccccc1	3.6	0.2	5.0	-3.1	1.6	-5.7	.	.	.
CCN(CC)C(=O)Cn1cc(S(=O)(=O)CC(=O)NCc2ccccc2)c2ccccc21	-5.2	-0.9	0.8	.	-7.0	8.6	.	.	.
CCCCSc1ccc(NC(=O)c2cccnc2)cc1	77.4*	-0.6	75.8*	-10.0	4.6	41.5*	3.0	8.9	-0.1
Cc1ccc(/C=N/n2cnc3sc(-c4ccccc4)cc3c2=O)o1	66.7*	-4.8	124.0*	-7.0	1.0	65.0*	7.5	11.9	-1.7
Cn1ccnc1SCC(=O)Nc1nc2c(F)c(F)c(F)cc2s1	-1.4	-1.7	-3.4	-8.9	-6.9	-3.8	.	.	.
COc1ccc(Nc2nnc(SCc3cc(=O)n4ccsc4n3)s2)cc1	68.3*	.	65.6*	42.4	15.2	40.7*	-4.3	-3.2	35.5*
COc1ccc(C(=O)Nc2ccc(NC(C)=O)cc2)cc1S(=O)(=O)N1CCCC1	-3.7	.	3.6	.	3.9	6.7	.	.	.
CN(C(=O)CN1C(=O)c2cccc(N)c2C1=O)C1CCCCC1	72.9*	.	60.6*	.	22.0	44.6*	56.5*	77.2*	48.6*
Cc1cccn2c(=O)c3cc(C#N)c(=NC(=O)c4ccncc4)n(CCCOC(C)C)c3nc12	87.4*	32.2	72.8*	37.4	-2.5	43.5*	42.8*	48.3*	27.5
Cc1cc(C)c(OCC(=O)OCC(=O)NCCC2=CCCCC2)c(C)c1	2.4	-0.9	4.9	.	3.0	1.7	.	.	.
CCOC(=O)[C@H]1[C@H]2COc3ccc(C)cc3[C@@H]2N2C(=O)CN(Cc3ccc(Cl)cc3)C(=O)[C@@]12C	3.2	.	4.5	.	5.7	-0.9	.	.	.
CCN(CC)C(=O)C1=C(C)NC(=O)NC1c1ccccc1F (stereo not drawn)	66.3*	-9.7	51.3*	9.9	.	40.1*	22.6	27.0	5.7
Nc1cccc(C(=O)OCC(=O)Nc2cccc3c2C(=O)c2ccccc2C3=O)c1	118.5*	-0.4	97.7*	92.5*	6.1	47.0*	107.1*	146.2*	67.2*
O=C(CSC1=Nc2ccccc2C2=NC(CC(=O)NC3CCCCC3)C(=O)N12)NCc1ccco1 (stereo not drawn)	62.8*	-13.5	60.7*	-14.4	11.2	35.2*	46.2*	56.2*	28.9
SMILES	MCL1 BIM primary	MEX-5 binding	Bcl-xL primary	EBV gp42 inh	E coli Lon inh	GLD-1 TGE inh	Bcl-xL conf	MCL1 BIM confirm	GLD1 RNA confirm
COc1cc2sc3cc(NCCCN4CCOCC4)ccc3c(=O)c2cc1OC	.	.	.	.	8.9	-0.2	.	.	.
CC(C)Sc1nc(N2CCOCC2)c2c(c1C#N)CC(C)(C)N(C)C2	50.3*	-1.2	49.8*	-10.7	-1.7	39.1*	21.6	35.5	2.4
CCCCn1c(N)c(N(CCOC)C(=O)CN2C(=O)NC3(CC(C)CC(C)(C)C3)C2=O)c(=O)[nH]c1=O (stereo not drawn)	.	.	.	.	0.5	.	.	.	.
COc1ccc(NC(C)=O)cc1NC(=O)c1cccc(S(=O)(=O)N2CCc3ccccc32)c1	-4.4	.	-5.0	.	1.5	1.6	.	.	.
CCCS(=O)(=O)NC(=O)C1(C)CCN(C(=O)c2cc(F)cc(F)c2)C1 (stereo not drawn)	.	.	.	.	0.4	.	.	.	.
Cc1cccn2c(=O)c3cc(C#N)c(=NC(=O)c4cccs4)n(CCCOC(C)C)c3nc12	74.1*	-44.6*	70.8*	-4.1	2.7	56.6*	20.6	28.0	27.7
NS(=O)(=O)c1cccc(NC(=O)CN2CCc3ccccc32)c1	76.9*	0.6	63.3*	2.2	-1.5	47.4*	6.0	0.3	-3.7
O=C1NC2CCCCC2C(=O)N1OS(=O)(=O)c1ccccc1 (stereo not drawn)	.	.	.	.	0.3	.	.	.	.
CC1CCCCC1Nc1ncnc2sccc12 (stereo not drawn)	-4.7	3.4	0.9	.	0.2	0.8	.	.	.
O=S(=O)(c1cccc(Cl)c1)N1CN(CC2CCCO2)c2nc3ccccc3nc21 (stereo not drawn)	23.0	-9.0	19.1	.	9.1	29.4	.	.	.
COc1ccc(CN(C)C(=O)CNC(=O)c2sc3ccccc3c2Cl)c(OC)c1	.	.	.	.	-14.5	.	.	.	.
CCOC(=O)C1C(c2ccc3c(c2)OCO3)NC(=O)NC1(O)C(F)(F)F (stereo not drawn)	54.5*	-1.7	59.8*	-23.1	2.2	32.8*	0.6	-2.9	-9.7
CC(C)c1ccc(N2C(=O)/C(=C/N(C)C)SC2=S)cc1	+	-19.4	+	-1.8	-18.4	74.0*	+	+	-5.5
